Shown are actives, neighbours in structure and some others; about 4% of the full set was active somewhere.
HIF-2a block = blocks HIF-2a reporter activity; AID 624352; 786-0 RCC cells HIF-2a reporter, luciferase luminescence, overnight; inhibition, % at 18.8 µM; hit rate 0.72% among 360,000;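 active = inhibition of the luminescence signal of 40% or more relative to plate controls, in a single-dose primary screen at 18.75 µM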
TROY signal inh = blocks TROY-dependent signaling in reporter cells; hit rate 0.98% among 360,000; inhibition, % at 10 µM; Q293 LMP1-TROYcd NF-kB luciferase reporter, 4 h; AID 1347056;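 active = compounds whose plate-normalised and pattern-corrected inhibition of the luciferase reporter signal at the single screening dose is 50% or more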
KKLEB cytotox = CF airway cell cytotoxicity counter-screen; KKLEB CF airway cells viability, ATPlite luminescence, overnight; stronger effect = lower value; cells stimulated with P. aeruginosa culture filtrate; activity change (cytotoxicity), % at 5 µM; hit rate 0.36% among 360,000;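 active = corrected activity change at or below -50% at 5 µM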
CF NFkB block = cystic fibrosis NF-kB activation inhibition. inhibition, % at 5 µM. hit rate 0.86% among 360,000. KKLEB NF-kB-GFP reporter, PAF-induced, GFP fluorescence overnight;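 active = at least 50% inhibition at 5 µM, scaled per plate between neutral and stimulator controls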;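 note: PAF is a Pseudomonas aeruginosa culture filtrate used as stimulus; plate controls were PAF-stimulated DMSO wells for no effect and unstimulated DMSO wells for full effect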
Peg3 promoter = inhibitors of Peg3 promoter; inhibition, % at 20 µM; hit rate 1.7% among 360,000; HeLa PEG-Prom luciferase reporter, luminescence, overnight;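 active = inhibition of at least 50% at 20 µM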
TWEAK Fn14 block = inhibitors of TWEAK-Fn14 interaction signaling; AID 1159606; inhibition, % at 10 µM; hit rate 2% among 360,000; TWEAK-stimulated Fn14 reporter cells, luciferase luminescence, 8 h; in the data active = inhibition above about 50%
* marks the source's active call; other numbers are inactive results; . = not tested or not shown.

SMILES | HIF-2a block | TROY signal inh | KKLEB cytotox | CF NFkB block | Peg3 promoter | TWEAK Fn14 block
COc1ccc2[nH]c3c(c2c1)CCN1C(=O)C(CC(=O)NCc2ccco2)C[C@H](C(=O)N2CCOCC2)[C@@]31CCC1CCCC1 (some centres undefined) | 9.4 | 6.1 | 18.0 | -9.9 | 14.4 | 19.1
Cc1ccc(/C=C/C(=O)Nn2cnnc2)cc1 | -6.5 | -12.3 | -9.7 | 18.5 | 42.0 | 57.0*
COc1ccccc1CNc1nc(NCc2ccc(C(C)C)cc2)c2sccc2n1 | 7.7 | 24.7 | -15.2 | 28.9 | 95.3* | 17.3
COc1ccc(-c2cc3cc(-c4cc(OC)c(OC)c(OC)c4)ccc3o2)cc1 | -12.5 | -24.2 | 11.4 | 0.8 | -21.0 | -21.8
CCOC(=O)c1ccccc1NC(=O)COC(=O)CN1C(=O)C2CC=CCC2C1=O (centres undefined) | 13.2 | 15.4 | -6.5 | 19.2 | 2.1 | -5.0
CC(=O)N1c2ccc(S(=O)(=O)NCC3CCC(C(=O)Nc4cc(C)ccn4)CC3)cc2CC1C (centres undefined) | 9.8 | 29.5 | -2.9 | 26.0 | 87.7* | 55.9*
Brc1ccc2ncnc(Nc3cccc4ccccc34)c2c1 | 24.2 | 34.2 | -22.2 | 48.5 | 23.2 | 60.7*
CCc1ccc2c(c1)NC(=O)C2(C)Cc1cccc(F)c1 (centres undefined) | 9.2 | 7.8 | -3.6 | 5.2 | 14.9 | 5.6
C[n+]1c2n(c3ccccc31)N=C(c1ccccc1)CS2 | 10.7 | 5.3 | 13.3 | -44.3 | 5.5 | -37.6
COc1ccc(Nc2nnc(-c3ccncc3)s2)cc1Cl | 7.9 | 51.1* | 3.6 | -21.0 | 21.4 | 38.2
CC(C)CCNC(=O)C(=O)Nc1ccc2c(c1)N(S(=O)(=O)c1cccs1)CCC2 | -28.6 | -19.0 | -23.1 | 35.0 | -26.2 | -3.1
O=[N+]([O-])c1ccc(N2CCN(C(=S)Nc3ccccc3)CC2)cc1 | 4.8 | 1.3 | 7.4 | -12.0 | 2.9 | -4.4
CC(C)C[C@H]1CN(CCCC[C@H]2CNC(=O)C(=O)N2CCc2ccccc2)C(=O)C(=O)N1CCC1CCCCC1 | -5.5 | -8.7 | . | . | . | 3.0
OC(CNC1CCCCC1)CON=C1CCSc2c(Cl)cccc21 (centres undefined) | -13.6 | -13.6 | -21.8 | 31.8 | 95.6* | -14.2
CCN1/C(=C/c2cc[n+](CCCS(=O)(=O)[O-])c3ccccc23)Sc2ccccc21 | 8.1 | 7.7 | -7.1 | -2.0 | 16.1 | 17.8
CCCCNc1c(-c2ccc(OC)c(SC(C)CC)c2)nc2ccc(C)cn12 (centres undefined) | -34.0 | 14.9 | -18.0 | 41.2 | 100.4* | 40.6
Cc1ccc(-n2ncc3c2CC(C)(C)CC3NC(=O)CCc2ccncc2)cc1 (centres undefined) | 8.3 | -19.2 | -16.4 | 13.7 | 26.0 | -22.8
Cn1c(-c2ccccc2)cnc1SCC(=O)N1CCCCC1 | 27.9 | 61.3* | 6.4 | -11.8 | 30.8 | 93.5*
Cc1ccc2c(c1)N(CCC(=O)NC1CCCCC1C)C(=O)CO2 (centres undefined) | 2.0 | 12.9 | 3.4 | -14.0 | 1.5 | 5.1
Cc1cccc(C)c1-c1ccc(CN2C(CC(C)C)C(=O)N(Cc3cn(CCO)nn3)CCS2(=O)=O)cc1 (centres undefined) | -10.3 | 37.4 | 2.3 | 39.1 | 58.5* | 36.8
CCOC(=O)CSc1nc2cc3c(cc2cc1C#N)OCCO3 | -263.7 | 57.3* | 7.1 | -2.1 | -245.9 | 25.7
COc1ccc(-c2csc(NC(=O)CSCc3c(C)noc3C)n2)c(OC)c1 | -19.2 | 29.3 | -3.8 | -6.7 | -16.6 | 11.5
O=C(CSc1nnc(-c2cccnc2)s1)Nc1ccnc2ccccc12 | 18.0 | 31.7 | -12.6 | 26.9 | 10.8 | 60.8*
COC(=O)/C=c1\[nH]c2nnc(C)n2c1=O | 18.1 | 50.1* | 2.9 | -30.3 | 11.4 | -11.8
CC(Nc1cccc2ccccc12)C(=O)N/N=C/c1ccccn1 (centres undefined) | -3.3 | -4.7 | -11.5 | -1.7 | 27.0 | 54.9*
SMILES | HIF-2a block | TROY signal inh | KKLEB cytotox | CF NFkB block | Peg3 promoter | TWEAK Fn14 block
Cn1c(SCC(=O)Nc2ccc(F)cc2)nc2c([nH]c3ccccc32)c1=O | 24.5 | -13.8 | -43.4 | 47.9 | 42.8 | 2.2
COc1cc(/C=N/NC(=Nc2ccc(C)cc2)c2nc3ccccc3s2)ccc1O | 72.9* | 87.8* | -11.5 | -15.8 | 72.4* | 106.6*
O=Cc1cn(-c2ccccc2)nc1-c1ccccc1 | -155.5 | -17.6 | -15.2 | 6.3 | -71.5 | 1.7
Cc1cccc(Nc2nc3c(S(=O)(=O)c4ccccc4)nnn3c3ccccc23)c1 | 15.9 | 53.2* | -9.8 | -6.7 | 1.5 | -44.1
CCOc1cc(CNCCCN2CCOCC2)cc(Br)c1OCc1ccccc1Cl | 13.1 | 9.1 | -54.9* | 35.0 | 110.8* | -32.3
CC(=O)Nc1ccc(SCCCC(=O)c2ccccc2)cc1 | -175.0 | -34.4 | 2.0 | -14.4 | -257.6 | 18.5
COc1ccc(OC(=O)N2C/C(=C/c3ccccc3)C(=O)/C(=C\c3ccccc3)C2)cc1 | 59.5* | 17.1 | -37.4 | 64.3* | 104.7* | 89.7*
CN(C)c1cccc(NC(=O)c2cccc3c(-c4ccc(F)c(F)c4)coc23)c1 | -35.0 | -58.0 | -4.4 | -7.3 | -46.3 | 0.8
O=C(Nc1ccc([N+](=O)[O-])cc1)C1COc2ccccc2O1 (centres undefined) | -65.8 | -10.1 | -13.7 | 9.7 | -39.0 | -4.8
Cc1ccc(C(=O)NC(=C(Cl)Cl)S(=O)(=O)c2ccc(C)cc2)cc1 | 9.4 | -34.9 | -6.6 | -16.1 | 18.1 | 54.5*
O=c1c(-c2ccccc2)nnc2sc(COc3ccc(Br)cc3)nn12 | 20.3 | -4.0 | -7.7 | 9.5 | 17.2 | 4.6
CNc1ccccc1C(C)(C)c1cc(-c2ccc(F)cc2)no1 | 25.7 | 31.4 | -5.4 | -6.3 | 21.8 | 54.4*
COc1ccc(C(=O)N(C)Cc2ccc(C)o2)cc1OC1CCN(C(C)=O)CC1 | 0.0 | -22.0 | 2.3 | -10.4 | -4.3 | 24.7
COc1ccc2c(c1)c(=O)oc1c(C)c(OCc3cc(C(=O)O)oc3C)ccc12 | -20.5 | 22.7 | 13.5 | -14.5 | -26.8 | 79.2*
CCOC(=O)c1oc2ccccc2c1COC(=O)C(C)NC(=O)c1ccco1 (centres undefined) | -27.6 | -1.6 | -0.9 | 15.3 | -9.4 | -16.6
O=C1CCCC2=C1C1(CCCC1)N=C(Nc1nc3ccccc3o1)N2 | -45.0 | -23.4 | -6.2 | -4.5 | 10.6 | -0.4
CC1=C(C(=O)N(C)C)CC(CC(=O)NCc2ccco2)C(=O)N1Cc1ccccc1 (centres undefined) | 2.4 | 0.2 | -7.2 | 29.1 | -15.5 | -8.8
O=C(CCN1C(=O)c2ccccc2C1=O)Nc1ccc2c(c1)OCCO2 | 8.9 | 0.2 | 4.3 | -1.8 | 5.1 | 14.8
Cc1ccccc1NC(=S)NNC(=O)c1csc2c1CCC(C)C2 (centres undefined) | -7.2 | 80.1* | 1.1 | 14.4 | 1.1 | 86.9*
COc1ccc(CC(=O)Nc2cccc(S(=O)(=O)N3CCCCCC3)c2)cc1OC | 21.1 | 35.4 | -10.3 | -1.5 | 18.5 | 53.2*

Compound activity as filed in PubChem.
